# Measured values: ChEMBL document CHEMBL1961873, “Compounds: GSK PKIS; Assays: Nanosyn kinase panel” (2012)
# Tests used:
# [1] = target: Sphingosine kinase 1 (Homo sapiens) (UniProt Q9NYA1); details: at 1 µM;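 further: mean SPHK1 inhibition value reported from the GSK PKIS kinase panel screen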
# [2] = target: T1, Sphingosine kinase 2 (Homo sapiens) (UniProt Q9NRA0); details: at 0.1 µM
# T1 sequence (whole entry): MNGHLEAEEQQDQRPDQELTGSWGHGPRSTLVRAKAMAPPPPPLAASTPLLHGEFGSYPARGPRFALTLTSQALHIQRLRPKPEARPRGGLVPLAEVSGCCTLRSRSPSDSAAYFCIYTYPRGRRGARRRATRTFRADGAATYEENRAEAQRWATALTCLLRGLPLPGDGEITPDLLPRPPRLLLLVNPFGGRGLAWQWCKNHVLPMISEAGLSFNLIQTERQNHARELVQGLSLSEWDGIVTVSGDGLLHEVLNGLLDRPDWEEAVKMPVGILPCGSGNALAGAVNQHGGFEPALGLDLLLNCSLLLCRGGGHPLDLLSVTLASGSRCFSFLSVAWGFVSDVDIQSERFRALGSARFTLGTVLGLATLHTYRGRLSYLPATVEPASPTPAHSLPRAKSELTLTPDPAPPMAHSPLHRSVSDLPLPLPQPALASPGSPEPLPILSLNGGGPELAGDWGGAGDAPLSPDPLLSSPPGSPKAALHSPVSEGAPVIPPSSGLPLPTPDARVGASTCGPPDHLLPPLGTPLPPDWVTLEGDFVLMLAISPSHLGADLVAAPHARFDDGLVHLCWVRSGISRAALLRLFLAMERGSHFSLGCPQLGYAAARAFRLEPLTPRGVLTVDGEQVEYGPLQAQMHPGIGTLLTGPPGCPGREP
# [3] = target: T1, Sphingosine kinase 2 (Homo sapiens); details: at 1 µM
# [4] = target: Casein kinase II subunit alpha (Homo sapiens) (UniProt P68400); details: at 0.1 µM
# Chain of Casein kinase II subunit alpha (Homo sapiens) (P68400 whole entry, looked up): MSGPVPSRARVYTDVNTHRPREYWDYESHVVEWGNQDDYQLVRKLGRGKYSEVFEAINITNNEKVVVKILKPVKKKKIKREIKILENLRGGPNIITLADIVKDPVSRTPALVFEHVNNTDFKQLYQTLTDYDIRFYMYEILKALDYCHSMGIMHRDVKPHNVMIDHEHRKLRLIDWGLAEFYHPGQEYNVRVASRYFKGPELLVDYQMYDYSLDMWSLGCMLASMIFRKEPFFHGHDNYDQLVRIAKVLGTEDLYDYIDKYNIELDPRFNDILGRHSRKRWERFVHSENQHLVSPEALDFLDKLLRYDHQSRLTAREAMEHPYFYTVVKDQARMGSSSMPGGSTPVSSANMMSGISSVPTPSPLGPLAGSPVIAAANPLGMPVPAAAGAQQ
# [5] = target: Casein kinase II subunit alpha (Homo sapiens) (UniProt P68400); details: at 1 µM
# [6] = target: T2, Inhibitor of nuclear factor kappa-B kinase subunit alpha (Homo sapiens) (UniProt O15111); details: at 0.1 µM
# T2 sequence (whole entry): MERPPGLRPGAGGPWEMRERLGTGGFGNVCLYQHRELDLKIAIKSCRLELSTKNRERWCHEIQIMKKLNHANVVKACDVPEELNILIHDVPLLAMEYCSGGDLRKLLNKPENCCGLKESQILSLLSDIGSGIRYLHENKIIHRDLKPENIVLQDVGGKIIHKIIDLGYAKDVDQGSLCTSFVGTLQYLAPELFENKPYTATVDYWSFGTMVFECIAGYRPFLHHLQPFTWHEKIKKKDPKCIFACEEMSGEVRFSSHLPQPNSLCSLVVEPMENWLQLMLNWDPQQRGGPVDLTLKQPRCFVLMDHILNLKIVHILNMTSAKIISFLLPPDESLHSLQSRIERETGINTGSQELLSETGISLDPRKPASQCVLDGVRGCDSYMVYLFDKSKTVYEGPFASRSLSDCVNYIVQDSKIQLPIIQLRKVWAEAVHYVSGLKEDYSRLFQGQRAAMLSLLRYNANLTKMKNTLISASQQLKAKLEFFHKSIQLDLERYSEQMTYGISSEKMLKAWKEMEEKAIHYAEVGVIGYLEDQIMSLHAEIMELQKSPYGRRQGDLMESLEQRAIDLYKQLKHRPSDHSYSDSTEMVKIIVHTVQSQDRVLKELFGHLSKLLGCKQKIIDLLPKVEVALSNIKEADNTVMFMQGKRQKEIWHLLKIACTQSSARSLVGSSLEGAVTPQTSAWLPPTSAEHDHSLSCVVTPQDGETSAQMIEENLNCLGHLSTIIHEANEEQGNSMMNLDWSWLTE
# [7] = target: T2, Inhibitor of nuclear factor kappa-B kinase subunit alpha (Homo sapiens); details: at 1 µM
# [8] = target: T3, Inhibitor of nuclear factor kappa-B kinase subunit beta (Homo sapiens) (UniProt O14920); details: at 0.1 µM
# T3 sequence (whole entry): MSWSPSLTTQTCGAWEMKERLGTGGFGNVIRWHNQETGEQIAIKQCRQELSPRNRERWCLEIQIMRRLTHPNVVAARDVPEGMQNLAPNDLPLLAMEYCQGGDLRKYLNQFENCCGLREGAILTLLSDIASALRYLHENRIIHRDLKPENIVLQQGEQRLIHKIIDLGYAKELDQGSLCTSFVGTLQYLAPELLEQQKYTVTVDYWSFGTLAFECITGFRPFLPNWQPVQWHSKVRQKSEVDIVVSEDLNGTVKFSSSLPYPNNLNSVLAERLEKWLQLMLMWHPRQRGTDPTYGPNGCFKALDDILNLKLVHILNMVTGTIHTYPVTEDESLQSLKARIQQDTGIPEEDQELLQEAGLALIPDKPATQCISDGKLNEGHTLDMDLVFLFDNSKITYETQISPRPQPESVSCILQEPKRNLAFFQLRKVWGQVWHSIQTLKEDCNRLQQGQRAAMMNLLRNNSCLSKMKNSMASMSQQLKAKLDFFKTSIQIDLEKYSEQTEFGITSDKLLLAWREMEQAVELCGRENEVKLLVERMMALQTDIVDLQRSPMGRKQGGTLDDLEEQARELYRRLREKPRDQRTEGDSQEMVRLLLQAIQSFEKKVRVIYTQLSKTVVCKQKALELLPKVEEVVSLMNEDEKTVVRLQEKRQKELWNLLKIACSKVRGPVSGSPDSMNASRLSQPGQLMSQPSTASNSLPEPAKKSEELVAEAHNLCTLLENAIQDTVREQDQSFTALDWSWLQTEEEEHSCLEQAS
# [9] = target: T3, Inhibitor of nuclear factor kappa-B kinase subunit beta (Homo sapiens); details: at 1 µM
# [10] = target: T4, Inhibitor of nuclear factor kappa-B kinase subunit epsilon (Homo sapiens) (UniProt Q14164); details: at 0.1 µM
# T4 sequence (whole entry): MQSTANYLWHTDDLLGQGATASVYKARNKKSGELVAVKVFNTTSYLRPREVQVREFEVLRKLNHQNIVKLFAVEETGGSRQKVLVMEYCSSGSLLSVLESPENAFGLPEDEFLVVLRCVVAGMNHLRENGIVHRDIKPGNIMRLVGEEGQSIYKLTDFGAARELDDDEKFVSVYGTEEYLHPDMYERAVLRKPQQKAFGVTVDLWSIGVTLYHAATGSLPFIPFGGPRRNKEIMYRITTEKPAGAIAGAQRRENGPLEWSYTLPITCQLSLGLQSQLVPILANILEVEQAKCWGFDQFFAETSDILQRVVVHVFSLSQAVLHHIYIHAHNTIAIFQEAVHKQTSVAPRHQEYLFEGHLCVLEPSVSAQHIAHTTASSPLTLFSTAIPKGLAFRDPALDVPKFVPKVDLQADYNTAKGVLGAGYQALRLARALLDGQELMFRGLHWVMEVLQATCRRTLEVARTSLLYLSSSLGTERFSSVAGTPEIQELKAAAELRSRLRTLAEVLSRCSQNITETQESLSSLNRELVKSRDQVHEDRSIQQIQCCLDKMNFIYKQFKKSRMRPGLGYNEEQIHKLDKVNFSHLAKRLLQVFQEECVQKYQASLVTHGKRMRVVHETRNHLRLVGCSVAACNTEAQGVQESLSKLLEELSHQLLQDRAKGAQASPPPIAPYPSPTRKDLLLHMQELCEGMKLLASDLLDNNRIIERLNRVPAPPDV
# [11] = target: T4, Inhibitor of nuclear factor kappa-B kinase subunit epsilon (Homo sapiens); details: at 1 µM
# [12] = target: T5, Serine/threonine-protein kinase Nek1 (Homo sapiens) (UniProt Q96PY6); details: at 0.1 µM
# T5 sequence (whole entry): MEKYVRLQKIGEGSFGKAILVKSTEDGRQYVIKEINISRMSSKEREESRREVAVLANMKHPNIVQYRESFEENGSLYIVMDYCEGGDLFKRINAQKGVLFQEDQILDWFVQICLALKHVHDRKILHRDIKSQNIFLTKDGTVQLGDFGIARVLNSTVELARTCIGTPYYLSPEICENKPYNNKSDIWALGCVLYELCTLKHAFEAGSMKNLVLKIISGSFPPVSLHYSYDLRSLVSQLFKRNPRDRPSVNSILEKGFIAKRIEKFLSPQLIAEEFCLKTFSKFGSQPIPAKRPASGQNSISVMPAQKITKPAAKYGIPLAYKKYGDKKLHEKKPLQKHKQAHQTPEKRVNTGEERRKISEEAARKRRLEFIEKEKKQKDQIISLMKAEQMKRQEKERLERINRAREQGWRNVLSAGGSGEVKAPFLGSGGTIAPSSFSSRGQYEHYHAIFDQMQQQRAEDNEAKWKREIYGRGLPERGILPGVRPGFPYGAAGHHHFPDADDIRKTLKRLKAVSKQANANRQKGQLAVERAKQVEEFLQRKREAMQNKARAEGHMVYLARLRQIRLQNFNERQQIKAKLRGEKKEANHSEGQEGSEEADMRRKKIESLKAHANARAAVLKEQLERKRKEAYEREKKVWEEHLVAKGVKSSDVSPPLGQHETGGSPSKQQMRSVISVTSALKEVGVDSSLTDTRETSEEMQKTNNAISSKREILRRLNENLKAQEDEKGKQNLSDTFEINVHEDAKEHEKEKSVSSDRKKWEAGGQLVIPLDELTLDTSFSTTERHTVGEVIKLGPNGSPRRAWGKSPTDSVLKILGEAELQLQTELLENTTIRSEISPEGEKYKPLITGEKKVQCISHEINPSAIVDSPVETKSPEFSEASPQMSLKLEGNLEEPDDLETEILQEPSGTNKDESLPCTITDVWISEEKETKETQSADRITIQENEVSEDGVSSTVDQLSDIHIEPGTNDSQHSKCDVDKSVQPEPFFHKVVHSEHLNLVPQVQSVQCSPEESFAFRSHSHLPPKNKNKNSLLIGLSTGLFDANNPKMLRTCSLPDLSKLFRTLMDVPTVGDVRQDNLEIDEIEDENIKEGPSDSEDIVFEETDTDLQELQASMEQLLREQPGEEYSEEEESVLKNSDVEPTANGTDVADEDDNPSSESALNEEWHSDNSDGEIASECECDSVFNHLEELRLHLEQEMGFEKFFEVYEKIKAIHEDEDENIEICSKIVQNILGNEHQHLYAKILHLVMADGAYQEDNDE
# [13] = target: T5, Serine/threonine-protein kinase Nek1 (Homo sapiens); details: at 1 µM
# [14] = target: T6, Serine/threonine-protein kinase Nek2 (Homo sapiens) (UniProt P51955); details: at 0.1 µM
# T6 sequence (whole entry): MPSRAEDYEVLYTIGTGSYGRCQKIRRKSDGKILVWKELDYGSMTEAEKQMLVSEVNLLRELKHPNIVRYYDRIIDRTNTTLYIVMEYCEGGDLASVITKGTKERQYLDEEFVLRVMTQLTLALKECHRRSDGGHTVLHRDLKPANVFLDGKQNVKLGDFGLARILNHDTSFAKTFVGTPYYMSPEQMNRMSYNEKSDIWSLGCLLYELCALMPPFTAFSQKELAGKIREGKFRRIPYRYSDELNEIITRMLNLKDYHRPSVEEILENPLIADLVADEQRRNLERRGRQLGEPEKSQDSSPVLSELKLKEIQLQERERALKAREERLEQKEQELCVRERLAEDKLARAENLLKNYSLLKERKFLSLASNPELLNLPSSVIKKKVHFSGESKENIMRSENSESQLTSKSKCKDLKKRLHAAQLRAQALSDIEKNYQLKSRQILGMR
# [15] = target: T6, Serine/threonine-protein kinase Nek2 (Homo sapiens); details: at 1 µM
# [16] = target: Serine/threonine-protein kinase Nek6 (Homo sapiens) (UniProt Q9HC98); details: at 0.1 µM
# Chain of Serine/threonine-protein kinase Nek6 (Homo sapiens) (Q9HC98 whole entry): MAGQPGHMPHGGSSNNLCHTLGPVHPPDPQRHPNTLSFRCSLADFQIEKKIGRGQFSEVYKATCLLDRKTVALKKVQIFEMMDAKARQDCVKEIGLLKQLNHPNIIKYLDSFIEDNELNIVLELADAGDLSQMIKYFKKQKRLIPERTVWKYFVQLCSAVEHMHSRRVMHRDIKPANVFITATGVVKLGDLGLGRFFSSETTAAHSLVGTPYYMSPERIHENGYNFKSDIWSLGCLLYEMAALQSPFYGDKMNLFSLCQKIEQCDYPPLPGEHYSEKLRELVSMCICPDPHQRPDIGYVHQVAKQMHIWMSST
# [17] = target: Serine/threonine-protein kinase Nek6 (Homo sapiens) (UniProt Q9HC98); details: at 1 µM
# [18] = target: Serine/threonine-protein kinase Nek7 (Homo sapiens) (UniProt Q8TDX7); details: at 0.1 µM
# Chain of Serine/threonine-protein kinase Nek7 (Homo sapiens) (Q8TDX7 whole entry, looked up): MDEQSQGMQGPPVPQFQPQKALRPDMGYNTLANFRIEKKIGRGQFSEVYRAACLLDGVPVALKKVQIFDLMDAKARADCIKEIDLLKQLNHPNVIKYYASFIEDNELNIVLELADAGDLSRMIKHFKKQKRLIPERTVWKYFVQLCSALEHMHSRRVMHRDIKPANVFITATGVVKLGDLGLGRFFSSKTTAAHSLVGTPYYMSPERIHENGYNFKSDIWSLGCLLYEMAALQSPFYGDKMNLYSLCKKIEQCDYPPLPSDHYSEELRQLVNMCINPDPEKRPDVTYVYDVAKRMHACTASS
# [19] = target: Serine/threonine-protein kinase Nek7 (Homo sapiens) (UniProt Q8TDX7); details: at 1 µM
# [20] = target: T7, Serine/threonine-protein kinase Nek9 (Homo sapiens) (UniProt Q8TD19); details: at 0.1 µM;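 further: reported value is the mean percent inhibition of NEK9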
# T7 sequence (whole entry): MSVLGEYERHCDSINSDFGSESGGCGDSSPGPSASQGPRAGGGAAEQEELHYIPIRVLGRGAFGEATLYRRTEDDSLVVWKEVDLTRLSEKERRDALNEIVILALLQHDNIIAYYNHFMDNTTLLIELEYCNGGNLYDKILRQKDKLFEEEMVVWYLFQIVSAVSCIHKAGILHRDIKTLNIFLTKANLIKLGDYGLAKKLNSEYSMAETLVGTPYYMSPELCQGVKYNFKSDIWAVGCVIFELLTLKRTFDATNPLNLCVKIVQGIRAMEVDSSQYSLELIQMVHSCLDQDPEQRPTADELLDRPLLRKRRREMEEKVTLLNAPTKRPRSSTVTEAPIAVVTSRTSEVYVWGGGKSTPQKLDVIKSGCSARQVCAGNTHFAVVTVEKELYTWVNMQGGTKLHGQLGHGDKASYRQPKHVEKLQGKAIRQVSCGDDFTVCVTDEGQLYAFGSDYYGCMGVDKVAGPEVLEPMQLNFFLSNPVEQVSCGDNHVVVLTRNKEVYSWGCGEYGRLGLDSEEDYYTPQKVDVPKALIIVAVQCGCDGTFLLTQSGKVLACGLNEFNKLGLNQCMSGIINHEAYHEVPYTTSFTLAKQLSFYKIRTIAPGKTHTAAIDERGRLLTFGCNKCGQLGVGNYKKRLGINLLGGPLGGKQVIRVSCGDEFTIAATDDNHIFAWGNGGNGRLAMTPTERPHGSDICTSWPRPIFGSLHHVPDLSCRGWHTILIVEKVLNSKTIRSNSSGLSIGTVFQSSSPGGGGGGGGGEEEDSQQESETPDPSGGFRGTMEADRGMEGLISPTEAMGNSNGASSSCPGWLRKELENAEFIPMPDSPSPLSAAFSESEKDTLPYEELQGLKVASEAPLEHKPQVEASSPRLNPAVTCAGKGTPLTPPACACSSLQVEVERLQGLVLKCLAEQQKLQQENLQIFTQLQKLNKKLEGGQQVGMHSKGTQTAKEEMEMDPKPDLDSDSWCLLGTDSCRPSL
# Chain of Sphingosine kinase 1 (Homo sapiens) (Q9NYA1 whole entry): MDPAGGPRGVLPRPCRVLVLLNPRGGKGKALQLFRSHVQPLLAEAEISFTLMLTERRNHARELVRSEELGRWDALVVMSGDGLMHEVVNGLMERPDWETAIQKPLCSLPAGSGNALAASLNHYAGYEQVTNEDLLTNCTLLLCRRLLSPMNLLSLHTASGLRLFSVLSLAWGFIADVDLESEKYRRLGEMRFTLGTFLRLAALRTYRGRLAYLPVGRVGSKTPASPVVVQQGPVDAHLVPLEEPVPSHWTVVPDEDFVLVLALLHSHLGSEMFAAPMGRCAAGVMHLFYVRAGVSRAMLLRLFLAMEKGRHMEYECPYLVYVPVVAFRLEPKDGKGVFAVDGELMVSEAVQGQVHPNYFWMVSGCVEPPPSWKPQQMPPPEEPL
compound,measurement,setting,value
COc1ccc(-c2coc3ncnc(N)c23)cc1,inhibition,[1],2.86%
same,inhibition,[2],1.04%
same,inhibition,[3],-0.88%
same,inhibition,[4],4.06%
same,inhibition,[5],-2.3%
same,inhibition,[6],4.01%
same,inhibition,[7],-4.53%
same,inhibition,[8],10.3%
same,inhibition,[9],9.84%
same,inhibition,[10],5.67%
same,inhibition,[11],4.6%
same,inhibition,[12],2.17%
same,inhibition,[13],2.92%
same,inhibition,[14],4.88%
same,inhibition,[15],4.8%
same,inhibition,[16],1.43%
same,inhibition,[17],2.31%
same,inhibition,[18],6.65%
same,inhibition,[19],4.79%
same,inhibition,[20],6.76%
